PubChem BioAssay AID434998 (Southern Research Specialized Biocontainment Screening …, 2010)
The source made the active and inactive calls. How the calls were made is not given here.

Experiment: S. Typhi GFP reporter counter-screen inhibition, SAR follow-up, counter-screen for PhoP regulon inhibitor project, purified and synthesized compounds, round 3 (AID 434998)
Conditions: S. typhi GFP reporter fluorescence, high Mg2+ counter-screen, 4 h; series mostly up to 150 µM; inhibition: at the top concentration
In the case of `O=C(Nc1ccc(I)cc1)N1CCCN(Cc2ccccc2F)C1`, the “inhibition” value is reported as 8.77% (inactive). With `Cc1ccc(NC(=O)N2CCCN(Cc3ccccc3F)C2)cc1` the “inhibition” value was 2.92% (inactive). With `S=C(NCCc1ccc(Cl)cc1)Nc1ccncc1` the “inhibition” value was -10.1% (inactive). For `N#Cc1ccc(NC(=S)NCc2ccc(Cl)cc2)cc1`, the “inhibition” value was -7.11% (inactive). For `Cc1cccc(NC(=O)N2CCCN(Cc3ccccc3F)C2)c1`, the “inhibition” value was 15.7% (inactive). For `O=C(Nc1ccc(Cl)cc1)N1CCCN(Cc2ccccc2Br)C1`, the “inhibition” value was 1.59% (inactive). With `Cc1ccccc1CNC(=S)Nc1ccncc1` the “inhibition” value was -0.79% (inactive). In the case of `O=C(Nc1cccc(C(F)(F)F)c1)N1CCCN(Cc2ccccc2F)C1`, the “inhibition” value is reported as 18.6% (inactive). In the case of `O=C(Nc1cccc(I)c1)N1CCCN(Cc2ccccc2F)C1`, the “inhibition” value is reported as 18.6% (inactive). In the case of `N#Cc1ccccc1NC(=S)NCc1ccc(Cl)cc1`, the “inhibition” value is reported as -7.18% (inactive). In the case of `O=C(Nc1cccc(F)c1)N1CCCN(Cc2ccccc2F)C1`, the “inhibition” value is reported as 14.9% (inactive). In the case of `O=C(Nc1ccc(Cl)cc1)N1CCCN(Cc2ccc(Br)cc2)C1`, the “inhibition” value is reported as 3.12% (inactive). For `O=C1C2=C(Nc3ccccc3SC2c2cccc(I)c2)c2ccccc21` (centres undefined), the “inhibition” value was -114% (inactive). With `COc1ccccc1CNC(=S)Nc1ccncc1` the “inhibition” value was 1.37% (inactive).
